# Source: PubChem BioAssay AID488834 (National Center for Advancing Translational Sciences (NCATS), 2010)
# Values without a mark were called inactive. The call rests on the fitted dose curve; in most records, active means well fitted curve in the direction sought with a large enough effect; inactive means no such curve, though single readings can be large or run the other way.
# Molecular target: Lysosomal alpha-glucosidase (Homo sapiens) (UniProt P10253)
# Assay: qHTS Assay for Inhibitors and Activators of N370S glucocerebrosidase as a Potential Chaperone Treatment of Gaucher Disease: Alpha-Glucosidase Counterscreen for Probe SAR
# Settings: purified human alpha-glucosidase, 4-MU fluorogenic substrate
# Text: NIH Chemical Genomics Center [NCGC] NIH Molecular Libraries Probe Production Centers Network [MLPCN] MLPCN Grant: MH086442-01 Assay Submitter (PI): Wei Zheng Glucocerebrosidase (GC) catalyzes the hydrolysis of beta-glucocerebroside to glucose and ceramide in lysosomes. Mutations in the glucocerebrosidase gene result in Gaucher disease, an autosomal recessive lysosomal storage disorder. Many of the mutations encountered in patients with Gaucher disease are missense alterations that may cause misfolding, decreased stability and/or mistrafficking of this lysosomal protein. […] These inhibitors include iminosugar analogs and three non-iminosugar inhibitors identified from a previous HTS of 62,000 compounds with the wild type recombinant enzyme. However, the enhancement of enzyme activity by the chaperone action of an enzyme inhibitor must be balanced against the direct inhibition of the enzyme. An enzyme activator could also function as a chaperone by binding to the enzyme and helping to correct its misfolding and mistrafficking. While activators for GC have not yet been identified, they may have better therapeutic potential than inhibitors. Therefore the discovery and development of chemical activators may provide a new strategy for the chaperone therapy. To characterize compound selectivity, selected hits from the primary screen were screened against purified alpha-glucosidase, a related sugar hydrolase. Alpha-glucosidase is responsible for hydrolysis of terminal, non-reducing 1,4-linked alpha-D-glucose residues with release of alpha-D-glucose.
# NCGC Assay Protocol Summary: This is a fluorogenic enzyme assay with 4-methylumbelliferyl-alpha-D-[…] as the substrate and human alpha-glucosidase as the enzyme preparation. Upon the hydrolysis of this fluorogenic substrate, the resulting product, 1. 4-methyllumbelliferone, can be excited at 365 nm and emits at 440 nm which can be detected by a standard fluorescence plate reader. Data were normalized to the controls for basal activity (without enzyme) and 100% activity (with enzyme). The AC50 values were determined from concentration-response data modeled with the standard Hill equation. Assay buffer: 50 mM citric acid (titrated with potassium phosphate to pH 5.0), 0.005% Tween-20, pH 5.0. (pH 5.0 is an optimal condition for this enzyme assay) 1536-well assay protocol for the human alpha-glucosidase: (1) Add 2 ul/well of enzyme (4 nM final) (2) Add 23 nL compounds in DMSO solution. The final titration was 0.7 nM to 77 uM. (3) Add 1 ul of substrate (400 uM final) (4) Incubate at room temperature for 20 min. (5) Add 2 ul stop solution (1M NaOH and 1M Glycine mixture, pH 10) (6) Detect the assay plate in a ViewLux plate reader (PerkinElmer) with Ex=365 nm and Em=440nm. Keywords: Alpha-glucosidase, Pompe Disease, pharmacological chaperone, chaperone therapy, high throughput screening, alpha-glucosidase inhibitor, MLSMR, MLSCN, NIH Roadmap, qHTS and NCGC
row,Structure (SMILES),max response [%]
1,O=C(NC1CCCCC1)c1cnn2c1NC(=C1CC1)C=C2C(F)F,-3.85
2,O=C(Nc1ccccc1Sc1ccccc1)c1cnn2c1NC(=C1CC1)C=C2C(F)(F)F,-11.4
3,O=C(Nc1ccccc1Sc1ccccc1)c1cnn2c1NC(=C1CC1)C=C2C(F)F,-18.1
4,O=C(Nc1ccc2c(c1)CCC2)c1cnn2c1NC(=C1CC1)C=C2C(F)F,-4.43
5,C=C1C=C(C(F)F)n2ncc(C(=O)Nc3ccc(C(C)CC)cc3)c2N1 (stereo unspecified),-2.76
6,C#Cc1ccc(NC(=O)c2cnn3c(C)cc(C)nc23)cc1,-2.48
